Assay results taken from PubChem BioAssay.
Values without a mark were called inactive. Cut-off read from the data, not from the text of the source: active = nuclear beta-catenin stimulation mostly above about 4.2% (no sharp cut-off); inactive = mostly below about 10%.

Experiment: stimulators of nuclear beta-catenin in C2C12, primary screen, imaging, WNT3A-conditioned medium, mouse C2C12, NPC library (AID 1117326); note: reference of the scale not given here
Conditions: at 10 µM, active compounds read high
For `CC(C)(C)c1cc(O)ccc1O`, the nuclear beta-catenin stimulation was 2.1%. In the case of `CCN(CC)C(=O)N[C@@H]1C=C2c3cccc4[nH]cc(c34)C[C@@H]2N(C)C1`, the nuclear beta-catenin stimulation is reported as 0.6%. With `COc1cccc(C(=O)CCN[C@@H](C)[C@H](O)c2ccccc2)c1` the nuclear beta-catenin stimulation was 20.8%. For `CC1(C)S[C@@H]2[C@H](N)C(=O)N2[C@@H]1C(=O)O`, the nuclear beta-catenin stimulation was 0.4%. Compound `CCCN(CCC)C(=O)Cc1c(-c2ccc(Cl)cc2)nc2ccc(Cl)cn12` has a nuclear beta-catenin stimulation of -2%. For `Nc1ccccc1C(=O)O`, the nuclear beta-catenin stimulation was 1.8%. For `COc1cc(CC#N)cc(OC)c1OC`, the nuclear beta-catenin stimulation was 0%. With `C[C@H]1CNCCc2ccc(Cl)cc21` the nuclear beta-catenin stimulation was 2.8%. Work on `Nc1ccc(N)cc1` yielded a nuclear beta-catenin stimulation of -0.1%. Work on `CC(C)(C)NC[C@H](O)c1ccc(O)cc1Cl` yielded a nuclear beta-catenin stimulation of 0.3%. In the case of `Clc1ccccc1N1CCNCC1`, the nuclear beta-catenin stimulation is reported as 0.1%. With `CCN(CC)N(O)N=O` the nuclear beta-catenin stimulation was -1.2%. With `CCN(CC)Cc1nccn1-c1ccc([N+](=O)[O-])cc1C(=O)c1ccccc1Cl` the nuclear beta-catenin stimulation was -1.2%. With `O=c1[nH]c2cc(Cl)ccc2n1C1CCNCC1` the nuclear beta-catenin stimulation was 9.1%. With `Oc1ccccc1-c1ccccc1` the nuclear beta-catenin stimulation was 0.6%. For `O=C(N[C@H]1N=C(c2ccccc2F)c2cccc3c2N(CC3)C1=O)c1cc2ccccc2[nH]1`, the nuclear beta-catenin stimulation was 1.3%. Work on `COP(=S)(OC)SCN1C(=O)c2ccccc2C1=O` yielded a nuclear beta-catenin stimulation of 0.4%. With `CC(C)NC(C)C` the nuclear beta-catenin stimulation was 14.9%. For `CNC(C)[C@@H](O)c1ccc(O)cc1` (stereo not given in full), the nuclear beta-catenin stimulation was 0.7%. With `CCCOC(=O)c1cncn1C(C)c1ccccc1` (stereo not given) the nuclear beta-catenin stimulation was 3.6%. In the case of `C1CN(P2(N3CC3)=NP(N3CC3)(N3CC3)=NP(N3CC3)(N3CC3)=N2)CCO1` (stereo not given), the nuclear beta-catenin stimulation is reported as -0.2%. Compound `N[C@@H](Cc1ccc(Oc2cc(I)c(O)c(I)c2)c(I)c1)C(=O)O` has a nuclear beta-catenin stimulation of 0.6%. With `CC[N+]1(CC)CCC(OC(=O)C(O)(c2ccccc2)c2ccccc2)C1` (stereo not given) the nuclear beta-catenin stimulation was -0.2%. With `COc1ccc2c(C(=O)c3ccc(Cl)cc3)c(C)n(CC(=O)O)c2c1` the nuclear beta-catenin stimulation was -0.1%. `S=C(SSC(=S)N1CCCCC1)N1CCCCC1` gave a nuclear beta-catenin stimulation of 1.8%. Work on `C[N+](C)(C)CCOC(=O)C(O)(c1ccccc1)c1ccccc1` yielded a nuclear beta-catenin stimulation of -1.8%. In the case of `CNC(=O)NC(O)C(Cl)(Cl)Cl` (stereo not given), the nuclear beta-catenin stimulation is reported as -0.4%. `C[C@]12C[C@@H]3S[C@H]3C[C@@H]1CC[C@H]1[C@H]3CC[C@@H](O)[C@@]3(C)CC[C@@H]12` showed a nuclear beta-catenin stimulation of -1%. `O=C(O)c1ccc(=O)[nH]c1` showed a nuclear beta-catenin stimulation of 0.4%. `C#CCOC(C(=O)OCCN(C)C)(c1ccccc1)c1ccccc1` gave a nuclear beta-catenin stimulation of 2.7%. `CC(=O)C1CCOC1=O` (stereo not given) showed a nuclear beta-catenin stimulation of -0.1%. Work on `C[C@]12C=CC(=O)C=C1CC[C@@H]1[C@@H]2CC[C@@]2(C)[C@H]1CC[C@]2(C)O` yielded a nuclear beta-catenin stimulation of 6.6%. Compound `CN1CCc2cc(Cl)c(O)cc2[C@H]2c3ccccc3CC[C@@H]21` has a nuclear beta-catenin stimulation of 1.9%. For `C[C@]12CC[C@H]3[C@@H](CCC4=CC(=O)CC[C@@]43C)[C@@H]1CC[C@@H]2C(=O)O`, the nuclear beta-catenin stimulation was 0.7%. `O=C1OC(c2ccc(O)c(S(=O)(=O)O)c2)(c2ccc(O)c(S(=O)(=O)O)c2)c2c(Br)c(Br)c(Br)c(Br)c21` showed a nuclear beta-catenin stimulation of 3.3%. Work on `CN1CCC(O)(c2ccc(F)cc2)C(C(=O)c2ccc(F)cc2)C1` (stereo not given) yielded a nuclear beta-catenin stimulation of 20.8%. Compound `CC(=O)O[C@H]1C[C@H](O[C@H]2[C@@H](O)C[C@H](O[C@@H]3[C@@H](O)C[C@H](O[C@H]4CC[C@@]5(C)[C@H](CC[C@@H]6[C@H]5C[C@@H](O)[C@]5(C)[C@@H](C7=CC(=O)OC7)CC[C@]65O)C4)O[C@@H]3C)O[C@@H]2C)O[C@H](C)[C@H]1O[C@@H]1O[C@H](CO)[C@@H](O)[C@H](O)[C@@H]1O` has a nuclear beta-catenin stimulation of 1.6%. For `CCc1ccc(C2CCNCC2)cc1`, the nuclear beta-catenin stimulation was -1.4%. For `C=CCOC(Cn1ccnc1)c1ccc(Cl)cc1Cl` (stereo not given), the nuclear beta-catenin stimulation was 4.9%. Work on `C1CCC(NC2CCCCC2)CC1` yielded a nuclear beta-catenin stimulation of 1.5%.
